# PubChem BioAssay AID431 (Sanford-Burnham Center for Chemical Genomics, 2006)
# About 1,100 (1.7%) of roughly 63,000 compounds were called active. The list comes from a sample in which actives are over-represented; it also holds similar structures and randomly drawn compounds. Entries with a potency or affinity are not part of this list. A number with no mark means an inactive call.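 The calls were made as follows: active = compounds whose percent cytotoxicity in the single-dose primary screen, scaled between solvent and toxic-drug controls, exceeds 50; inactive = the rest.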
# Assay: viability loss of HPDE-C7K cells – cell-based, fluorescence, HTS, primary screen (AID 431);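 also: 0% = DMSO solvent wells and 100% = doxorubicin-treated wells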
# Details: HPDE-C7K KRASV12 cells, Alamar Blue viability, 48 h; at 10 µM; hits give high values
row,Compound,cytotoxicity
1,CN1CCN(S(=O)(=O)c2ccc(NC(=O)c3cccs3)cc2)CC1,-16.7%
2,C=CCn1cnc2c(c1=O)c1nc3ccccc3nc1n2/N=C/c1ccccn1,-21.9%
3,COc1ccc(-c2cc(-c3ccccc3O)[nH]n2)cc1OC,61.1% (active)
4,O=C1CNC(=O)/C1=C\N1CCCCC1,-3.5%
5,CCOC(=O)c1sc(Nc2nc3c(OC)cccc3s2)nc1C,79.9% (active)
6,Cc1cc(S(=O)(=O)NCCN2CCOCC2)c(C)s1,1.5%
7,C=CCn1c(=N)n(CC(=O)OC)c2ccccc21,8.1%
8,COCCN(C(=O)Cc1cccs1)c1nnc(-c2ccncc2)s1,-16.9%
9,Cc1cc(C#N)c(C)n1-c1cc(C(F)(F)F)ccc1N1CCOCC1,-11.9%
10,CC(C)(C)C1CCc2onc(C(=O)Nc3cnn(Cc4ccc(F)cc4)c3)c2C1 (stereo unspecified),81.6% (active)
11,Cc1ccc(CNC(=O)C2C3C=CC(C3)C2C(=O)O)cc1 (stereo unspecified),1.9%
12,CCCOc1ccccc1C1CC(=O)NC2=C1C(=O)CCC2 (stereo unspecified),36.3%
13,COc1ccc(OC)c(S(=O)(=O)NCc2cn3c(C)csc3n2)c1,-5.8%
14,Cc1ccc(C2CC(=O)c3cnc(N4CCN(c5ccccc5)CC4)nc3C2)cc1 (stereo unspecified),17.2%
15,O=C(CN(Cc1ccco1)C(=O)CNS(=O)(=O)c1ccc(Cl)cc1)NCc1ccc(F)cc1,77.7% (active)
16,COc1ccc(-c2[nH]ncc2-c2cnn(-c3ccccc3)c2)c(O)c1,2.7%
17,CCCCCOc1ccc(C(=O)NC(C(=O)O)C(C)C)cc1 (stereo unspecified),6.5%
18,c1ccc(N(c2ccccc2)c2nc(N3CCCC3)nc(-n3ccnc3)n2)cc1,1.4%
19,Cn1c(N2CCN(c3ccccn3)CC2)nc2c1c(=O)n(Cc1ccccc1Cl)c(=O)n2C,3.4%
20,CN(C1CCCCC1)S(=O)(=O)c1ccc(-n2cnnn2)cc1,-13.1%
21,COc1cccc(C(=O)Nc2ccc(C)cc2)c1,4.1%

row,Compound,cytotoxicity
1,Cc1cccc(Cn2c(SCCN3CCCCC3)nc3c2c(=O)[nH]c(=O)n3C)c1,-3.8%
2,Cc1nc(Nc2ccccc2)[nH]c(=O)c1CCC(C)C,-10.7%
3,Nc1nc(-c2ccccc2Br)cs1,15.5%
4,O=C(O)Cn1cccc1C(=O)c1ccccc1,-0.1%
5,Cc1nc(-c2ccc(C(=O)O)cc2)cs1,-9.4%
6,CCOc1ccc(C2C3=C(CCCC3=O)Nc3nc(C(F)(F)F)nn32)cc1OC (stereo unspecified),1.4%
7,Cc1[nH]c2ccc(-c3nnc(SCC(=O)c4ccc(F)cc4)o3)cc2c1C,-0.1%
8,O=C(Nc1cccc2ccccc12)N1CCN(c2ccccc2)CC1,10.4%
9,COC(=O)C1CCN(C(=O)COC(=O)Cc2c[nH]c3ccccc23)CC1,2.5%
10,CC1=Nn2c(nnc2C2CCCCC2)SC1,-19%
11,CC(C)CC(=O)N1CCN(S(=O)(=O)c2ccc(F)cc2)CC1,0.4%
12,CCOC(=O)Cc1csc(NC(=O)CSc2ncnc3c2cnn3-c2ccc(OC)cc2)n1,4.2%
13,CC(=O)N1CCc2c(sc(NC(=O)CN3C(=O)CCC3=O)c2C(N)=O)C1,0.3%
14,Cc1nc(NC(=O)CSc2ccccc2N)sc1C,3%
15,Cc1c(-c2nc(N)nc(Nc3ccccc3)n2)oc2ccccc12,68.7% (active)
16,Cc1ccc(C)c(S(=O)(=O)NC(CCC(N)=O)C(=O)O)c1 (stereo unspecified),5%
17,C=CCn1c(C)cc(C(=O)CSc2nnc(Cc3ccccc3)o2)c1C,-7.3%
18,Cc1ccccc1Cn1ccc(NC(=O)c2cc3nc(-c4ccco4)cc(C(F)(F)F)n3n2)n1,61.3% (active)
19,C=CCn1cnc2c(c1=O)c1nc3ccccc3nc1n2-c1ccc(C)cc1,13.4%
20,CC1CCc2c(nc3ncnn3c2N2CCN(c3ccccc3F)CC2)C1 (stereo unspecified),-5.6%
21,CCOc1cc(NC(=O)c2ccco2)c(OCC)cc1NC(=O)c1cc(OC)c(OC)c(OC)c1,7.5%

row,Compound,cytotoxicity
1,COc1ccc(OC)c(S(=O)(=O)Nc2cc(OC)c(Cl)cc2OC)c1,6.9%
2,O=C(NCCCN=C1NS(=O)(=O)c2ccccc21)c1ccc(S(=O)(=O)N2CCCCC2)cc1,-14.3%
3,CCCCC(=O)Nc1ccc2c(c1)nc1n2CCOC1,-4.8%
4,CCc1nc(Nc2ccc(N3CCN(C(C)=O)CC3)cc2)c2oc3ccccc3c2n1,52.7% (active)
5,Cc1cc2nc(NC3=NCN(Cc4cccnc4)CN3)nc(C)c2cc1C,53.3% (active)
6,COc1ccc(CCNC(=O)c2c(O)c3cccc4c3n(c2=O)CC4)cc1OC,3.1%
7,CCN(CC)c1ccc(NC(=O)c2cc3ccccc3o2)c(C)c1,-6%
8,CCc1ccc2c(c1)C(C)=CC(C)(C)N2,-4.3%
9,CCCCOc1ccccc1C1CC(=O)NC2=C1C(=O)CCC2 (stereo unspecified),60.3% (active)
10,Nc1nonc1C(=O)NCCNCc1cc(Br)ccc1OCc1ccccc1F,17.1%
11,O=C(NCc1ccccn1)C1CCN(S(=O)(=O)c2cccs2)CC1,-6.5%
12,CCOC(=O)CSc1nc2cc(C)ccc2cc1C#N,-2.4%
13,COc1cc2[nH]c(=O)n(CCCCCC(=O)NCCCN3CCC(C)CC3)c(=O)c2cc1OC,-6.7%
14,CC(C)c1ccc2oc(-c3ccc(N)cc3)nc2c1,-11.3%
15,Cc1ccc2c(COn3nnc4ccc(S(=O)(=O)N(C)C)cc43)cc(=O)oc2c1C,2.9%
16,COc1ccc(C2CC(=O)c3c([nH]c(C(=O)OC(C)C)c3C)C2)cc1OC (stereo unspecified),-16.2%
17,Cc1[nH]c2ccc(-c3nnc(SCC(=O)c4ccccc4F)o3)cc2c1C,78.5% (active)
18,COc1ccc(Br)cc1CNc1ccc(O)cc1,50% (active)
19,FC(F)Oc1cccc2cccnc12,3.1%
